# For some of these results: Results with a measured potency or affinity are listed apart.
# Assays:
# Parameters in all cases: scale not given: direction of the effect not stated beside the values
# [1] = target: Protein translocase subunit SecA (Escherichia coli (strain K12)) (UniProt P10408); assay: Assay to Identify E. coli SecA ATPase Inhibitors; type: functional; settings: 30 µM
# [2] = target: T1, Ubiquitin-activating enzyme e1, putative (Leishmania donovani (strain BPK282A1)) (UniProt E9BSI1); assay: Leishmania donovani Ubiquitin Activating Enzyme (LdE1); type: functional; settings: 30 µM
# T1 sequence (whole entry): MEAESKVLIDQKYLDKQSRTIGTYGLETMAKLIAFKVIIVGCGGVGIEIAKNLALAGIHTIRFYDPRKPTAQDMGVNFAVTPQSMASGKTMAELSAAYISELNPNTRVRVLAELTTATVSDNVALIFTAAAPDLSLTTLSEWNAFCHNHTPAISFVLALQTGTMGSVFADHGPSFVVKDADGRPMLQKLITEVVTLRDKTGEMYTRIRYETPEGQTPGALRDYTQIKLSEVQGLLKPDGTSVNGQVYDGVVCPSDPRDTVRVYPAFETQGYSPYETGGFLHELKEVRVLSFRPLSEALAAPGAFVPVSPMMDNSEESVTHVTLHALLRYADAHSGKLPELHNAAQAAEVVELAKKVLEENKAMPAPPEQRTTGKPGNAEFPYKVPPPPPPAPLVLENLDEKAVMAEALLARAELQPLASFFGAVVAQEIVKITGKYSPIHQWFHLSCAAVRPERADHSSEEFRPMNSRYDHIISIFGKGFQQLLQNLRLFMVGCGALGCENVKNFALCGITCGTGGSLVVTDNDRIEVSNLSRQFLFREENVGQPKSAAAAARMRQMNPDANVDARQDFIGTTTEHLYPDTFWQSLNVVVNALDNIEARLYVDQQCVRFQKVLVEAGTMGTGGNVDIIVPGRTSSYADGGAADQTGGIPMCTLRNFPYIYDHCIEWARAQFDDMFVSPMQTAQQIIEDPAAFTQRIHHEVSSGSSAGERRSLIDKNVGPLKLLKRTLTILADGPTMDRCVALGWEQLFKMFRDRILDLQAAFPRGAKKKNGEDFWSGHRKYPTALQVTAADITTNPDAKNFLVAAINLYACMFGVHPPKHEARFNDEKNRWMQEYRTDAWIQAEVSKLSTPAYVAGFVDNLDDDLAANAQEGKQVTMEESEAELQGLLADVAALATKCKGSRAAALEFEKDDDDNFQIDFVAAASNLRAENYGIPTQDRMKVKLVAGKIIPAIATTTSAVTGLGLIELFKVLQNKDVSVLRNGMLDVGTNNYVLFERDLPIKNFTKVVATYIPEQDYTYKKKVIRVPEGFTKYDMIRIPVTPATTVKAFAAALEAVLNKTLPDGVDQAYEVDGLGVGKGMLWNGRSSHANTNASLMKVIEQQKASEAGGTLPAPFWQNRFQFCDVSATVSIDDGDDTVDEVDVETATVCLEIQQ
# [3] = target: AMP-activated protein kinase, AMPK (Homo sapiens) (UniProt P54646+O43741+P54619+Q9UGJ0+Q9Y478+Q13131+Q9UGI9); assay: AMP-dependent Kinase enzyme assay. An in vitro enzyme assay that detects ADP turnover that is directly proportional to AMPK activity. This uses naive AMPK that is activated during the assay with MK-8722; type: functional; settings: 30 µM
# [4] = target: Sialic acid-binding Ig-like lectin 9 (Homo sapiens) (UniProt Q9Y336); assay: Hs-Siglec9 ALPHAscreen SOP 20170721; settings: 10 µM
# Chain of Sialic acid-binding Ig-like lectin 9 (Homo sapiens) (Q9Y336 whole entry): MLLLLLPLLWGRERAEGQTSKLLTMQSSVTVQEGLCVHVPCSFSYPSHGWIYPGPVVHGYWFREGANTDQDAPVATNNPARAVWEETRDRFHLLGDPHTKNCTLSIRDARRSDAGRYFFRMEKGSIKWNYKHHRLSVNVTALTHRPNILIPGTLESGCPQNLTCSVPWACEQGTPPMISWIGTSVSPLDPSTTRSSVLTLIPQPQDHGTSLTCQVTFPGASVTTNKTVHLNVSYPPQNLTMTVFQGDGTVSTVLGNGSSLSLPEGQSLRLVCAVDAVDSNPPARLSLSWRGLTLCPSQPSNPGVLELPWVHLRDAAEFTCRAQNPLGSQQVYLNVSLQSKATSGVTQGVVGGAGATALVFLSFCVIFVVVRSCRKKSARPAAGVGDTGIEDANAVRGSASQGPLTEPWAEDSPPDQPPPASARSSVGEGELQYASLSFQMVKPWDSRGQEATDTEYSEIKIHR
# [5] = system: Trypanosoma cruzi; assay: Trypanosoma cruzi phosphomannomutase and mannose-1-phosphate guanylyltransferase assay; type: functional; settings: 10 µM
# [6] = target: T2, Arginase-2, mitochondrial (Homo sapiens) (UniProt P78540); assay: in vitro enzyme assay to detect the production of urea directly proportional to the activity of Arginase II; type: functional; settings: 33.3 µM; further: in the data most compounds retested in dose-response had high values
# T2 sequence (whole entry): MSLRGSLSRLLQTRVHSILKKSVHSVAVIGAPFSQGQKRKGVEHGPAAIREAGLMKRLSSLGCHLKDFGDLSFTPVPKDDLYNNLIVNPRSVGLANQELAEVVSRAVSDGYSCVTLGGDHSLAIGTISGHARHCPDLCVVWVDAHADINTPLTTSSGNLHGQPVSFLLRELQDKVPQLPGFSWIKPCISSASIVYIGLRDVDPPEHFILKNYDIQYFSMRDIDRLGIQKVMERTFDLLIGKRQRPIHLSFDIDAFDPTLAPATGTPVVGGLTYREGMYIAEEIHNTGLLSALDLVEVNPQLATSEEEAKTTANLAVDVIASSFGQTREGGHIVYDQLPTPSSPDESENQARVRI
# [7] = target: T3, Proteasome subunit beta (Trypanosoma cruzi) (UniProt O96673); assay: Trypanosoma cruzi proteasome chymotrypsin-like activity (TcProtChymo) assay.; further: in the data most compounds retested in dose-response had high values; type: functional; settings: 9.37 µM
# T3 sequence (whole entry): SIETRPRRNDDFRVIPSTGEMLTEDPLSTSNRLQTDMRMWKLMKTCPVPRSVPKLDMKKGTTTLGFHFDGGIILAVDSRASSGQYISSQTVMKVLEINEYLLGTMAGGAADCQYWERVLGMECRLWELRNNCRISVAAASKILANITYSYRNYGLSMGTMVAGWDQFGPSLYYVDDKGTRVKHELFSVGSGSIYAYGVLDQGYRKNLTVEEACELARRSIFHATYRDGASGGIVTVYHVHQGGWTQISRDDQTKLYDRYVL
# [8] = species on record: Homo sapiens; assay: To identify inhibition of the IFN signalling (Jak-Stat) pathway via expression of an eGFP reporter gene under the control of an IFN-stimulated response element (ISRE) containing MxA promoter.; type: functional; settings: 30 µM
# [9] = target: T4, Tyrosyl-tRNA synthetase, putative (Trypanosoma cruzi (strain CL Brener)) (UniProt Q4DSP6); assay: Trypanosoma cruzi tyrosyl tRNA synthetase (TcYRS) _High Tyrosine SOP; type: functional; settings: 30 µM; further: in the data most compounds retested in dose-response had high values
# T4 sequence (whole entry): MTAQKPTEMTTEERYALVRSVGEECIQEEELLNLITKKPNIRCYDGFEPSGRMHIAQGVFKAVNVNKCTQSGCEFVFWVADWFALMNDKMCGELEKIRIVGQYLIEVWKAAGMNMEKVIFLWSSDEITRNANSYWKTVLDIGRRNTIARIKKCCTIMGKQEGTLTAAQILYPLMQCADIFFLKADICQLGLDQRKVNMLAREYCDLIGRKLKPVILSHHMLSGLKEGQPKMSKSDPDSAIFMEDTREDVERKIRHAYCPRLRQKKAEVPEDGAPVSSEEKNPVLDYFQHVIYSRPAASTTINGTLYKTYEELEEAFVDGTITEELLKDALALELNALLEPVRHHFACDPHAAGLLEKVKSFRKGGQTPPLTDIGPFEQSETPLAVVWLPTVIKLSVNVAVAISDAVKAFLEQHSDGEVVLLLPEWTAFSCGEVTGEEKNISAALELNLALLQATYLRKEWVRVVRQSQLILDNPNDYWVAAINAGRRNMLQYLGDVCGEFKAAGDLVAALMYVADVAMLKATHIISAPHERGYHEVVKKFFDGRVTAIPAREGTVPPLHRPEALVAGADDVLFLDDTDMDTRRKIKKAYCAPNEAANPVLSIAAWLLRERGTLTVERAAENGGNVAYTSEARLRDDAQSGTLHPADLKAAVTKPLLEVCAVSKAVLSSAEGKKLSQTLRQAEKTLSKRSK
# [10] = target: T4, Tyrosyl-tRNA synthetase, putative (Trypanosoma cruzi (strain CL Brener)); assay: Trypanosoma cruzi tyrosyl tRNA synthetase (TcYRS) SOP; type: functional; settings: 30 µM
# [11] = target: Chromo domain-containing protein 1 (Saccharomyces cerevisiae (strain ATCC 204508 / S288c) (Baker's yeast)) (UniProt P32657); assay: ScCHD-1 Enzyme Inhibition Assay; type: functional; settings: 30 µM; further: in the data most compounds retested in dose-response had high values
# Chain of Chromo domain-containing protein 1 (Saccharomyces cerevisiae (strain ATCC 204508 / S288c) (Baker's yeast)) (P32657 whole entry, the tested form may be a part): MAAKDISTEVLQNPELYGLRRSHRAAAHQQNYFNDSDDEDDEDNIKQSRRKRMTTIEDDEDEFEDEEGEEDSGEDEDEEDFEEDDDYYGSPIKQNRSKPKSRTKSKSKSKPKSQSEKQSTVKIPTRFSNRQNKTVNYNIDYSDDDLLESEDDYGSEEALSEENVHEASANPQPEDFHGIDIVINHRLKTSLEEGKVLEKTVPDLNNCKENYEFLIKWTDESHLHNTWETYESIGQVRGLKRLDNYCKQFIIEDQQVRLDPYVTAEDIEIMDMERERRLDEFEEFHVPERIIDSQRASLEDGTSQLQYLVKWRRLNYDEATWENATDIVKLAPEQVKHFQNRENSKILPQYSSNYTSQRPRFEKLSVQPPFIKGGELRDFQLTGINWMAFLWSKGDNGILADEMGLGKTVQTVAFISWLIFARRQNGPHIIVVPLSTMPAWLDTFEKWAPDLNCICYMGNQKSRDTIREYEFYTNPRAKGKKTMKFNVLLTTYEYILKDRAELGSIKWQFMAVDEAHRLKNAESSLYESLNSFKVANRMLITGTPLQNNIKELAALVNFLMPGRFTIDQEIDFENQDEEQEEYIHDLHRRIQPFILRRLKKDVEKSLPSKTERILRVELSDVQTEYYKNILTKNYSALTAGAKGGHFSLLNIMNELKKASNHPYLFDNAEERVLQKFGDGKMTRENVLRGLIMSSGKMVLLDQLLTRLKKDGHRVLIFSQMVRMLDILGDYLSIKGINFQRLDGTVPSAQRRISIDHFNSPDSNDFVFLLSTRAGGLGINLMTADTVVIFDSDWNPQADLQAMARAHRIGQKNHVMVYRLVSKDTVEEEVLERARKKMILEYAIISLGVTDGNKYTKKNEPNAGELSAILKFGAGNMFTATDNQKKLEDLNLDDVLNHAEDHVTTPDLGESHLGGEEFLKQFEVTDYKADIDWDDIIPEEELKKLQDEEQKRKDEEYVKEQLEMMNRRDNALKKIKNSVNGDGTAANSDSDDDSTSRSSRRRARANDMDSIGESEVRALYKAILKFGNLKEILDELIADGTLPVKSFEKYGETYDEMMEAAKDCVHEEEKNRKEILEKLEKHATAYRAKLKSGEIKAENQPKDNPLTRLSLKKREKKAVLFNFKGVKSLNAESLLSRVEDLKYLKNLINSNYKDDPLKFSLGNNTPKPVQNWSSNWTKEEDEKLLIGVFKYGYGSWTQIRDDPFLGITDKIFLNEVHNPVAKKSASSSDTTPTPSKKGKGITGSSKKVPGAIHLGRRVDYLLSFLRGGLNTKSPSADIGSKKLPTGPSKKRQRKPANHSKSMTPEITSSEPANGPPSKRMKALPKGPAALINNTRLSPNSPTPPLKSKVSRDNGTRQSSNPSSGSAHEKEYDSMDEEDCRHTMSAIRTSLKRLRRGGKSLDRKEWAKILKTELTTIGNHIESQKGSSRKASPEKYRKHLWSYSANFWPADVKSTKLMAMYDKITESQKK
# Chain of Protein translocase subunit SecA (Escherichia coli (strain K12)) (P10408 whole entry): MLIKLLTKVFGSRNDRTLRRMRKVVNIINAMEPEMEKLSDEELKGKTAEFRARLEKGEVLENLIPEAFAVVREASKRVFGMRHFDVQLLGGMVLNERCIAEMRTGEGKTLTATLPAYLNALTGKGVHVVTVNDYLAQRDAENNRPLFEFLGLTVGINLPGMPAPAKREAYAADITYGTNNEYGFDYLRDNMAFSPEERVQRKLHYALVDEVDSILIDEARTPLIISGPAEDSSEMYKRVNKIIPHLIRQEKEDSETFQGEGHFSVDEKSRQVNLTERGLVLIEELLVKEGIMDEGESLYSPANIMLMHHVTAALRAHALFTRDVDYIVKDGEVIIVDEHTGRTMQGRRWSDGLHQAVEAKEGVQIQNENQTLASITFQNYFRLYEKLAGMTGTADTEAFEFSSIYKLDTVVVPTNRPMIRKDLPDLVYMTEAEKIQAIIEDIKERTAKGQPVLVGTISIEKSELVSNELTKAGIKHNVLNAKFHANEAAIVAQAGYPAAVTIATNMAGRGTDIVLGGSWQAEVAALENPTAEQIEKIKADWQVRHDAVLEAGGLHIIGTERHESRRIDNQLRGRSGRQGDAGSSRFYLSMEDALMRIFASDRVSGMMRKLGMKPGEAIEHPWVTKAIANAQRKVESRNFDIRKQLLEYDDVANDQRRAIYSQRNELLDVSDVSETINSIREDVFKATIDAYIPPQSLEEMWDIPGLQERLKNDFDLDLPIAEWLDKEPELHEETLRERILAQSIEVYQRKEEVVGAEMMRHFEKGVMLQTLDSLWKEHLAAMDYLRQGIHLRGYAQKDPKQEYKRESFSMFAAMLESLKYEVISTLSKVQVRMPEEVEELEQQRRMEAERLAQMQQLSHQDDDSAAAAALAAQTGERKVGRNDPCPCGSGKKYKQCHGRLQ
Compound,Percent Effect [1],Percent Effect [2],Percent Effect [3],Percent Effect [4],Percent Effect [5],Percent Effect [6],Percent Effect [7],Percent Effect [8],Percent Effect [9],Percent Effect [10],Percent Effect [11]
CCc1nc(C2CCCN(C(=O)CN(C)S(C)(=O)=O)C2)no1 (stereo not drawn),-5.19%,18.2%,-2.51%,-7.32%,6.95%,-2.32%,9.3%,0.959%,6.67%,21.2%,-25.7%
CCOc1ccccc1CSc1nnc(CC2CCS(=O)(=O)C2)n1C (stereo not drawn),-2.9%,2.7%,-1.67%,1.02%,-3.42%,1.74%,9.19%,5.04%,3.23%,11.1%,-8.57%
O=C(CN1CCC(c2ccnn2CCO)CC1)NCC1CC1,-2.3%,17.7%,-5.47%,0.194%,2.36%,0.76%,6.96%,-2.19%,8.37%,29.1%,-5.59%
c1cncc(-c2ccc3c(c2)C2(CC3)CCN(c3nncs3)CC2)c1,-0.421%,0%,3.46%,8.96%,5.56%,1.6%,14.5%,47.4%,14.6%,8.64%,2.02%
Cn1cc(C2COC3(CCN(C(=O)c4ccc(F)cc4)CC3)C2)cn1 (stereo not drawn),-3.35%,8.11%,6.34%,-3.51%,-2.25%,7.33%,19.9%,-15%,2.16%,17.9%,2.2%
CCN1CC2(CCN(CCOCCO)CC2)CC(c2ccccc2)C1=O (stereo not drawn),-1.44%,8%,-14.6%,3.65%,0.292%,-3.12%,15.2%,14.3%,2.73%,8.64%,-6.05%
N#Cc1c(F)cccc1N1CCN(S(=O)(=O)c2cccs2)CC1,-2.74%,-8.22%,3.3%,3.95%,3.33%,13.2%,8.16%,55.5%,-38.7%,-52.5%,48.5%
COCCc1noc(CNCC2CCCN2c2cccnn2)n1 (stereo not drawn),-4.29%,18.2%,-3.94%,-5.52%,4.41%,-5.68%,20.8%,2.37%,10.5%,32.9%,-23.1%

# — ChEMBL document CHEMBL3988442, “University of Dundee, Small-Polar-MMV Screening Library” (2021)
